High-throughput results: PubChem, Broad Institute
Tgondii IFNg – blocks Toxoplasma gondii growth in the presence of IFN-gamma; Toxoplasma gondii growth in IFN-gamma-treated host cells; hits give low values; activity change, negative = inhibition, % (test concentration not listed); actives 3.8% (n = 69,000); AID 1259416; in the data active means activity change below about -70%, passing the limit was not always enough;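 further: host cells are HeLa cells infected with Toxoplasma gondii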
Hits are given with their value; - = inactive; ! = not active in a repeat. Only a selection was taken, and hits are over-represented in it overall.

SMILES | Tgondii IFNg
Cn1cc(CN2CCC3(CC2)CN(Cc2cccnc2)C(=O)CO3)cn1 | -
[O-][NH2+]c1ccc(O)c2ncccc12 | -84!
CCCn1ccnc1CN1CC(N2CCCCC2C)C1 (centres undefined) | -
CC(=O)N1CC[C@@]2(C(=O)N3CCCC3)CCN(S(=O)(=O)c3ccccc3)CC[C@H]12 | -
CSc1cccc(NC(=O)c2ccc(-c3nc(CN4CCN(c5ccccc5)CC4)c(C)o3)cc2)c1 | -
Cc1oc(-c2ccc(NC(=O)c3cccc(F)c3)cc2)nc1Cn1cccn1 | -86.6
O=C(CCCN1CCN(c2ccccn2)CC1)c1ccc(F)cc1 | -
CNC(=O)c1c(NCc2cccc(OCc3cccnc3)c2)cnn1C | -
CNc1cc(CN(C)C(=O)C(C)(C)c2cccc(F)c2)nc(C2CCCN2C(C)=O)n1 (centres undefined) | -
CCn1cc(S(=O)(=O)N(CCCOC)C2CCOc3ccccc32)cn1 (centres undefined) | -
CN1CCCc2ccc(NC(=O)CCc3ccc(S(=O)(=O)N(C)C)cc3)cc21 | -
CS(=O)(=O)Cc1ccc(N2CC(c3ccncc3)C2)nc1 | -
CN(Cc1cc(-c2ccccc2)no1)Cc1nccn1C | -
COc1ccc(Cl)cc1C(=O)Nc1ccc2c(c1)CCC(=O)N2C | -
O=S(=O)(c1ccc(-c2ccno2)o1)N1CCC2(CCNCC2)C1 | -
CC(C)N1CCNC(=O)C1CC(=O)NCCc1cnc2ccccn12 (centres undefined) | -
O=C(c1cccc(F)c1)N1CCc2c([nH]c3ccccc23)C1c1ccc(Cl)cc1 (centres undefined) | -
Cc1ccc(CN2CCC3(CC2)CN(CC2CC2)C(=O)CO3)o1 | -
Cc1cc(NC(=O)c2nc(Nc3ccc(Cl)cc3)c3ccccc3n2)no1 | -
CN(C)CCNC(=O)c1cc2c(s1)CCN2c1ncccn1 | -
CC(=O)N1C(C(=O)O)Cc2c([nH]c3ccccc23)C1C (centres undefined) | -
CCc1cccc(NC(=O)CN2C(=O)CCc3cc(S(=O)(=O)N4CCCCC4C)ccc32)c1 (centres undefined) | -77
COc1ccc(OC)c(NC(=O)N2CCC3(CC2)Nc2cc(C)ccc2-n2cccc23)c1 | -
Cc1ccc(Cl)cc1NC(=O)Cn1ncc2c(N3CCCC3)ncnc21 | -
COc1ccc(S(=O)(=O)N2CCc3nc(-c4ccc(C)cc4)sc3C2)cc1 | -
SMILES | Tgondii IFNg
Fc1ccc(CNC(=S)NC(Cc2ccccc2)c2ccccc2)cc1 (centres undefined) | -94
O=C(c1ccccc1)N1CCc2c([nH]c3ccccc23)C1c1cccnc1 (centres undefined) | -
c1ccc(CNc2cc(-c3ncnc4c3CCC4)c3cc[nH]c3n2)nc1 | -
Cc1cccc2cc(CO)c(N3CCC(CO)(Cc4ccccc4)CC3)nc12 | -77
CCOc1ccc(Nc2nc3ccccc3nc2Nc2ccc(OCC)cc2)cc1 | -100.0
Cc1nc2ccccn2c(=O)c1CCN1CCC(C(=O)c2ccc(F)cc2)CC1 | -
Cc1nc(N)nc(C)c1CCC(=O)Nc1ccc2c(c1)CN(Cc1ccccc1)C2 | -
O=C(Nc1ccccc1Sc1c(Cl)cncc1Cl)c1cccs1 | -
Clc1ccccc1-c1nnc(Cc2cc(Br)sc2Br)o1 | -90
CN(C)C1CCN(C(=O)c2ccncc2F)C(C(=O)O)C1 (centres undefined) | -
CCN1c2cc(C)ccc2-n2cccc2C12CCN(C(=O)Nc1ccccc1C(F)(F)F)CC2 | -
O=C(Cc1ccc(F)cc1)N1CCC2(CC1)Nc1cc(F)ccc1-n1cccc12 | -
CC(C)(C)c1nc2ccccc2c2nnc(SCC(=O)c3ccc4c(c3)OCCO4)n12 | -
COC(=O)c1ccc(NC(=O)CSc2nnc3c(n2)[nH]c2ccc(F)cc23)cc1 | -70
Cc1cc(C)n(Cc2nc(-c3ccc(NC(=O)c4cc(F)cc(F)c4)cc3)oc2C)n1 | -
COc1ccc(C2c3c([nH]c(=O)[nH]c3=O)Nc3ccc4ccccc4c32)c(OC)c1 (centres undefined) | -
CCOc1ccc(-c2nc(CN3CCN(C(=O)NC4CCCCC4)CC3)c(C)o2)cc1 | -
CC(C)N(C)Cc1cnc2n1CCN(Cc1cccs1)CC2 | -
CCc1c(Cl)c(O)c(Cl)c(O)c1C(=O)O[C@H]1[C@H](O)[C@H](OC)[C@H](OCC2=C/C=C/C[C@H](O)/C(C)=C\[C@H](CC)[C@H](O[C@@H]3OC(C)(C)[C@@H](OC(=O)C(C)C)[C@H](O)[C@H]3O)/C(C)=C\C(C)=C\C[C@H]([C@@H](C)O)OC2=O)O[C@@H]1C | -
CC1(C)NC(=O)N(CCCC(=O)O)C1=O | -
O=C(NC(=O)c1csc(-c2ccc(C(F)(F)F)cc2Cl)n1)Nc1ccc(F)cc1 | -98
c1ccc(-c2csc3ncnc(NCC4CCCO4)c23)cc1 (centres undefined) | -
COc1cc(NC(=O)C2CCCN2)ccc1-n1cccc1 (centres undefined) | -
O=S(=O)(c1ccc(F)cc1)N1CCn2cnc(COc3cccnc3)c2C1 | -
Cc1cc(C)n(Cc2nc(-c3ccc(NC(=O)Cc4ccccc4C)cc3)oc2C)n1 | -
Cc1cccc2[nH]c(C3CCN(c4ccnc(C(=O)NC(C)C)c4)CC3)nc12 | -
O=c1ncn(Cc2ccccn2)cc1-c1ccccc1 | -
Cn1cccc1C(=O)N1CCCC2(CC(Nc3ncccc3F)CO2)C1 (centres undefined) | -
